The record followed here is PMC7862700, “An all-to-all approach to the identification of sequence-specific readers for epigenetic DNA modifications on cytosine”.

Holding throughout (assay): DAPPL (digital affinity profiling via proximity ligation, sequencing); 10 mM Tris-HCl pH 7.5, 50 mM NaCl, 1 mM DTT, 4% glycerol, room temperature, 30 min; GST-TFs on glutathione beads, 16-mer random dsDNA library, 0.1% formaldehyde crosslink after washing; high values mean tight binding
What all share (settings): protein: recombinant; tags: N-terminal GST; dsDNA, one strand shown

The target in one experiment is T1, ELF3 (Homo sapiens, UniProt P78545 1-371).
T1 sequence: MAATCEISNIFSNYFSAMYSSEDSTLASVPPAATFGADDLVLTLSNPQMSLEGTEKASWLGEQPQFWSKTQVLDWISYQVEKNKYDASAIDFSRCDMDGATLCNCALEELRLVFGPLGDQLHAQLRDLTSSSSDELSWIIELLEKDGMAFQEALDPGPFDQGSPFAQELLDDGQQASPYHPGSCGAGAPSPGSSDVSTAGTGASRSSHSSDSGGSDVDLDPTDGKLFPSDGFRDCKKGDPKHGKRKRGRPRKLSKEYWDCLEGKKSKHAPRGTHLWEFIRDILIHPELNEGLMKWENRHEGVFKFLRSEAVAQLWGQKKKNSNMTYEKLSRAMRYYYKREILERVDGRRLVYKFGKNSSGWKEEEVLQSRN
Summed up:
(§1)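 Human transcription factors carrying a GST fusion were produced in yeast, bound to glutathione beads, tagged with DNA barcodes and pooled together with a tag-only sample. Each pool was held with 200 nmole of a random double-stranded 16-mer DNA library in Tris/NaCl/DTT/glycerol buffer for 30 min at room temperature, then washed, crosslinked in 0.1% formaldehyde, proximity-ligated with BsaI/T4 ligase (1 h, 37 °C), PCR-amplified and sequenced on an Illumina NextSeq500. Binding signal is the read frequency of each hexamer for a given factor divided by its frequency in the tag-only sample.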

The target of a further experiment is T2, ERF (Homo sapiens, UniProt P50548 1-548).
T2 sequence: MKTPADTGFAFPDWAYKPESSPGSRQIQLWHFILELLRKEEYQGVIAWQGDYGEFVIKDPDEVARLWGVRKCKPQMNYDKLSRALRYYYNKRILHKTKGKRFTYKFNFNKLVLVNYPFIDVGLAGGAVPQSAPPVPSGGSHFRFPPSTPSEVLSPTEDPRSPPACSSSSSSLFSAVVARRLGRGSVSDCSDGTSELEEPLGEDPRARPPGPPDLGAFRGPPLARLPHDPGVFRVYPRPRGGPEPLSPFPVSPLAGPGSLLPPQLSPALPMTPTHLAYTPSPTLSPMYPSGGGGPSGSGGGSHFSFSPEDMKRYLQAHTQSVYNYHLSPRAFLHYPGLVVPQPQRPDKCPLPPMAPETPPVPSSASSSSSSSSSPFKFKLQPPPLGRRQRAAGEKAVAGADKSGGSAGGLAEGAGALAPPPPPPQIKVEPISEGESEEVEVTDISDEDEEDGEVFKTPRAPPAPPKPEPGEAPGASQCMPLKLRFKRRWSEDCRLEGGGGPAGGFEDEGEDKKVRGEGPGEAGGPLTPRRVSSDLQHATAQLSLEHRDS
Summed up:
as §1

In a further experiment the target is CRX (Homo sapiens, UniProt O43186 1-299). Summed up:
as §1

In another experiment the target is T3, SPDEF (Homo sapiens, UniProt O95238 1-335).
T3 sequence: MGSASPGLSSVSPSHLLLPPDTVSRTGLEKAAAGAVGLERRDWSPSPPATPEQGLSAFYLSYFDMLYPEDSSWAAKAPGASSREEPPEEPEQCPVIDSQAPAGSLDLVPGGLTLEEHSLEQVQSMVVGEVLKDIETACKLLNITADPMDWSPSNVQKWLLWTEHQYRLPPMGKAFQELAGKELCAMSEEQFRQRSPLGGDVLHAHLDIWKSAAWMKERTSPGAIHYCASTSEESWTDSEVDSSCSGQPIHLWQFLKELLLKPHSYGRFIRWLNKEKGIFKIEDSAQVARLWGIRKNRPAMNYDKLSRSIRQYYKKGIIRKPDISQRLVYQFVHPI
Summed up: as §1

A further experiment deals with SPI1 (Homo sapiens, UniProt P17947 1-270). Summed up: as §1
The target in a further experiment is ETV6 (Homo sapiens, UniProt P41212 1-452). Summed up: as §1
Sequence of ETV6 (P41212 whole entry): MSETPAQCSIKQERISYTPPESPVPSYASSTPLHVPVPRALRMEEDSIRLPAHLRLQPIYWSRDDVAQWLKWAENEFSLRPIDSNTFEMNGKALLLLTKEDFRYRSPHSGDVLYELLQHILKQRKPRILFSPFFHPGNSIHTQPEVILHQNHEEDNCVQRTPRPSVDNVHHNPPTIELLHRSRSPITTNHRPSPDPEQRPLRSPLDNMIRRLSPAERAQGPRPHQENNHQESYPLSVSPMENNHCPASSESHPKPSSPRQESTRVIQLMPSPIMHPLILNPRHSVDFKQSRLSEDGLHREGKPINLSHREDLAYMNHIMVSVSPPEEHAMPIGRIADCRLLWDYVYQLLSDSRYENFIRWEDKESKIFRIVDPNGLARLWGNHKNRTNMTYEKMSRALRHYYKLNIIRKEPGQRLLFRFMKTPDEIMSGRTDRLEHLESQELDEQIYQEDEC
A further experiment addresses T4, ELF5 (Homo sapiens, UniProt Q9UKW6-2 1-255).
T4 sequence: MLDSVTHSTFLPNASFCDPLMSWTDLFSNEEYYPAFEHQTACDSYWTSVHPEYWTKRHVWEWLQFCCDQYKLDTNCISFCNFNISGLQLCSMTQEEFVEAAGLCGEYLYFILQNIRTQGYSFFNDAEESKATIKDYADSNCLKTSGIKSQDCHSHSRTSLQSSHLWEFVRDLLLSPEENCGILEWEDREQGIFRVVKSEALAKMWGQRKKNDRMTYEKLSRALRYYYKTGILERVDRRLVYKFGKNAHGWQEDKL
Summed up:
as §1

The next experiment deals with T5, GABPA (Homo sapiens, UniProt Q06546 1-454).
T5 sequence: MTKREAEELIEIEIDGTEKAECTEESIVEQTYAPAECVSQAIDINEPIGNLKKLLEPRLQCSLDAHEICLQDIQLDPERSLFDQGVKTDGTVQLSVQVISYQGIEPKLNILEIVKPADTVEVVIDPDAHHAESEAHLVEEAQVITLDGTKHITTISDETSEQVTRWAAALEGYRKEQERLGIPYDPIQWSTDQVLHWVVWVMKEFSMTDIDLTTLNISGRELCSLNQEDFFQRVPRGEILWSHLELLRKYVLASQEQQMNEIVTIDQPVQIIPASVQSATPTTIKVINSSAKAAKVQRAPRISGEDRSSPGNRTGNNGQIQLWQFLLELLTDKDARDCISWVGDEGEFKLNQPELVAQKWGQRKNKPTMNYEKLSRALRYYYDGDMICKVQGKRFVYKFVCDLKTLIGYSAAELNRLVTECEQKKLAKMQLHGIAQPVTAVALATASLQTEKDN
The method, boiled down:
as §1

In another experiment the target is SPIB (Homo sapiens, UniProt Q01892 1-262). The method, boiled down: as §1
Sequence of SPIB (Q01892 whole entry): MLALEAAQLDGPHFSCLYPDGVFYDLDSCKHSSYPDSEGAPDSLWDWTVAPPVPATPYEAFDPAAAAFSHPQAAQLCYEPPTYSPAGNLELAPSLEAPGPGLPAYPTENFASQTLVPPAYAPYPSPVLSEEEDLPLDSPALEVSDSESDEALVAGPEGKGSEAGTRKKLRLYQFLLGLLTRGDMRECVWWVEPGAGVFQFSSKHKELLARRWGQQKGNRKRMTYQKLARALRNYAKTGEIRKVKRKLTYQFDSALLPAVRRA
The next experiment addresses ELF1 (Homo sapiens, UniProt P32519 1-619). Summed up: as §1
A further experiment addresses T6, EHF (Homo sapiens, UniProt Q9NZC4 1-300).
T6 sequence: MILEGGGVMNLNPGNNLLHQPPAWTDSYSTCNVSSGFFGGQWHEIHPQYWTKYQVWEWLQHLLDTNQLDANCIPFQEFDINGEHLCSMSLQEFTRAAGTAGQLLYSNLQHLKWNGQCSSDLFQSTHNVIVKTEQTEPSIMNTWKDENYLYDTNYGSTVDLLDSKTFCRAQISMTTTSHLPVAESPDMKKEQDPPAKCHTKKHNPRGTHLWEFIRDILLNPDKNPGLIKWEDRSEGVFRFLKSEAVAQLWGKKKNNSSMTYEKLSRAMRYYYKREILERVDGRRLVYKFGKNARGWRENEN
The method, boiled down:
as §1

In the next experiment the target is T7, FEV (Homo sapiens, UniProt Q99581 1-238).
T7 sequence: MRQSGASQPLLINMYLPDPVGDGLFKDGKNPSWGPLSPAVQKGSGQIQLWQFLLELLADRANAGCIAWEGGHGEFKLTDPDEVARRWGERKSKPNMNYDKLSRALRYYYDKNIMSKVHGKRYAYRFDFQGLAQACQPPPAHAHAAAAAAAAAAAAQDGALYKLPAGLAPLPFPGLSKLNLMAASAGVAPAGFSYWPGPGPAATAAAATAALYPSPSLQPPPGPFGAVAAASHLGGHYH
The method, boiled down: as §1

Sequence of CRX (O43186 whole entry): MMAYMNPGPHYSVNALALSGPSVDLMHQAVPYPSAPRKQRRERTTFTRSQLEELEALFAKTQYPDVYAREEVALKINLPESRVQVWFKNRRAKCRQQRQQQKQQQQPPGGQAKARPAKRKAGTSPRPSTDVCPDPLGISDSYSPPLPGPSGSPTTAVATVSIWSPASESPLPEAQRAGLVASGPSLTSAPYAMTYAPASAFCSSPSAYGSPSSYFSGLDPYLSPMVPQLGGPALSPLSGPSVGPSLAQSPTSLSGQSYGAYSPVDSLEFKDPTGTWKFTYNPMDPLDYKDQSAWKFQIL
Sequence of ELF1 (P32519 whole entry): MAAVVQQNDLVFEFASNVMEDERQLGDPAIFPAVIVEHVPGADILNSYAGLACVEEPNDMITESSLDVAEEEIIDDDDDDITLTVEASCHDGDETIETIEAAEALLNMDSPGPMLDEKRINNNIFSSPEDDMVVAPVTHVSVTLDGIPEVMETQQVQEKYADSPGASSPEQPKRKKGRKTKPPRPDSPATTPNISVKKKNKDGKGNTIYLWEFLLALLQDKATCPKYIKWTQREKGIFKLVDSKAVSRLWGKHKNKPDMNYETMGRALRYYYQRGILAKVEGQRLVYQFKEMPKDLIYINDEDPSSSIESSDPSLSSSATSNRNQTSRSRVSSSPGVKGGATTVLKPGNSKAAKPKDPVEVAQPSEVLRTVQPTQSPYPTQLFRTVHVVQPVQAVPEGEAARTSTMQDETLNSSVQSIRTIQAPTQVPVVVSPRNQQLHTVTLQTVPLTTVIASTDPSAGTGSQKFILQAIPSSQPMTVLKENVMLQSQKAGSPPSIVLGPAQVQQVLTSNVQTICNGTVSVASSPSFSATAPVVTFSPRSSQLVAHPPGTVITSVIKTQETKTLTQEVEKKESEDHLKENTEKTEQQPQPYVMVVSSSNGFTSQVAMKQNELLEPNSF

Consider TACGGG, for which the binding signal with ELF3 was 1.01 fold enrichment (6-mer frequency, TF over GST control); in the experiment with ERF, 1.08 fold enrichment (6-mer frequency, TF over GST control).

Regarding GCGGAT, the binding signal in the experiment with CRX is 1.2 fold enrichment (6-mer frequency, TF over GST control); with SPDEF, 1.25 fold enrichment (6-mer frequency, TF over GST control).

Take TAGCCG: the binding signal in the experiment with CRX is 1.05 fold enrichment (6-mer frequency, TF over GST control).

AGTACG: the binding signal with SPI1 is 1.02 fold enrichment (6-mer frequency, TF over GST control); in the experiment with ELF3 it was 1.01 fold enrichment (6-mer frequency, TF over GST control); with ETV6, 1.03 fold enrichment (6-mer frequency, TF over GST control).

On to GTGTAA, for which the binding signal in the experiment with SPI1 was 1.04 fold enrichment (6-mer frequency, TF over GST control); with ELF3, 1.11 fold enrichment (6-mer frequency, TF over GST control).

On to TAAGGA, for which the binding signal was 1.22 fold enrichment (6-mer frequency, TF over GST control) with CRX and 1.32 fold enrichment (6-mer frequency, TF over GST control) in the experiment with ELF5.

Regarding CCAAAG, the binding signal with GABPA was 1.01 fold enrichment (6-mer frequency, TF over GST control); in the experiment with SPIB, 1.01 fold enrichment (6-mer frequency, TF over GST control); with CRX, 1.05 fold enrichment (6-mer frequency, TF over GST control).

With TGTCGC, the binding signal with ELF1 was 1.04 fold enrichment (6-mer frequency, TF over GST control); in the experiment with EHF it was 1.03 fold enrichment (6-mer frequency, TF over GST control); in the experiment with SPI1 it was 1.02 fold enrichment (6-mer frequency, TF over GST control); with FEV, 1.02 fold enrichment (6-mer frequency, TF over GST control); with ELF3, 1.08 fold enrichment (6-mer frequency, TF over GST control); with ERF, 1.04 fold enrichment (6-mer frequency, TF over GST control). Further, the binding signal with ELF5 is 1.04 fold enrichment (6-mer frequency, TF over GST control); with ETV6 it was 1.01 fold enrichment (6-mer frequency, TF over GST control).

For the sequence GAGCTA, the binding signal was 1 fold enrichment (6-mer frequency, TF over GST control) with EHF and 1.02 fold enrichment (6-mer frequency, TF over GST control) in the experiment with ELF3.

Turning to AGCTTG, the binding signal in the experiment with GABPA is 1.02 fold enrichment (6-mer frequency, TF over GST control); with CRX, 1.04 fold enrichment (6-mer frequency, TF over GST control).
